Results filed as inconclusive are left out. Calls of active or inactive are those of the source. The call rests on the fitted dose curve; in most records, active means well fitted inhibition curve with a large enough effect; inconclusive means small, poorly fitted or top-dose-only effect; inactive means flat fitted curve, though single readings scatter.
On the % scale 0 is the no-effect control and ±100 the full control effect; potency means the concentration at half of the fitted maximal effect.

In one assay the test system is HaCat. As to the kind of experiment: Cytotoxic Profiling of Annotated Libraries Using Quantitative High-Throughput Screening (AID 1296008). Further: nearly all actives have a fitted effect of over 60% in size. The following applies: Five cell lines viability, CellTiter-Glo ATP luminescence, 48-72 h; max response: hits give low values. In a few lines:
(§1)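 Cytotoxicity was measured as CellTiter-Glo ATP luminescence, read after 10 min at room temperature. Compound treatment of the cells lasted 48 or 72 hr at 37 degrees Celsius in a qHTS format.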
On the technique in general: Cellular ATP, detected with luciferase, serves as a proxy for viable cell number.
On to `Cc1cc(C)nc(NS(=O)(=O)c2ccc(NC(=S)NC(=O)COc3ccc(Br)cc3Cl)cc2)n1`, for which the max response was -3.13% (inactive).
The same measure, in the same setting: next, `C=C(C(=O)O)C1CCC2(C)CCC(O)C(C)(O)C2C1` (stereo not drawn): -8.51% (inactive).
Still for that read-out and setting: next, `CC1(C)CC[C@]2(C(=O)O[C@@H]3O[C@H](CO)[C@@H](O)[C@H](O)[C@H]3O)CC[C@]3(C)C(=CCC4[C@@]5(C)C[C@@H](O)[C@H](O)C(C)(C)C5CC[C@]43C)C2[C@@H]1O` (stereo partly drawn): 2.98% (inactive).
Regarding `CCOC(=O)Nc1cc(-c2ccc(C)c(NS(C)(=O)=O)c2)nn2c(C)nnc12`, the Potency is 0.651 µM (active).
Consider `O=C(c1ccc2nccnc2c1)N1CCCCC1`, for which the max response is -44.6% (inactive).
As to `COc1cc(C(=O)NC2CCN(C)CC2)ccc1Nc1ncc2c(n1)N(C1CCCC1)CC(F)(F)C(=O)N2C`, the Potency was 0.116 µM (active).
In the case of `C/C(=C\C=C\C(C)C1CCC2(C)C3CCC4C(C)(C)C(=O)CCC45CC35CCC12C)C(=O)O` (stereo not drawn), the max response was -16.2% (inactive).
With `Cc1cc(OCc2nc(-c3ccccc3Cl)cs2)ccc1OCC(=O)O`, the compound was called inactive.
As for `CCc1cnn2c(NCc3ccc[n+]([O-])c3)cc(N3CCCCC3CCO)nc12` (stereo not drawn), the Potency was 0.0461 µM (active).
`OC[C@H]1O[C@@H](OCCc2ccccc2)[C@H](O[C@@H]2OC[C@](O)(CO)[C@H]2O)[C@@H](O)[C@@H]1O`: the max response was 0.135% (inactive).
The same measure, in the same setting: next, `CCOCc1nc2c(N)nc3ccccc3c2n1CC(C)(C)O`: 3.85% (inactive); `CC(=O)OC1C(O)C2C(C)C3=CC(=O)OC3(O)CC2C2(C)CCCC(C)(CO)C12` (stereo not drawn): 3.69% (inactive).
Still for that read-out and setting: next, `C=C(C(=O)O)C1CCC2(C)CCC(O)C(=C)C2C1` (stereo not drawn): -10.5% (inactive); `CC(=O)C1=CCC2C3CCC4CC(O[C@@H]5O[C@H](CO)[C@@H](O[C@@H]6O[C@@H](C)[C@H](O)[C@@H](O)[C@H]6O)[C@H](O)[C@H]5O[C@@H]5O[C@H](CO)[C@@H](O)[C@H](O)[C@H]5O)CCC4(C)C3CCC12C` (stereo partly drawn): -22.8% (inactive).

Another assay deals with KB-3-1. The assay is described as above. As to conditions: Five cell lines viability, CellTiter-Glo ATP luminescence, 48-72 h; max response: hits give low values. In a few lines: as §1
Consider `CC1OC(OC2CCC3(C)C(CCC4(C)C3CC=C3C5CC(C)(C)CCC5(C(=O)OC5OC(CO)C(O)C(O)C5O)CCC34C(=O)O)C2(C)C)C(O)C(O)C1O` (stereo not drawn), for which the max response is 4.21% (inactive).
On the same count and under the same terms, next, `COC1C(=O)CCC2(CO2)C1(O)C1(C)OC1CC=C(C)C` (stereo not drawn): 6.79% (inactive); `CC(C)(C)NCCCNC(=O)c1cccc(Br)c1`: 6.67% (inactive).
In the case of `CC(=O)/C=C/[C@H]1[C@](C)(O)[C@@H](O)[C@H](OC(C)=O)C2C(C)(C)CCC[C@@]21C` (stereo partly drawn), the result was inactive.
Consider `C=C1C(OC(C)=O)CCC2(C)CC3(OC)OC(=O)C(C)=C3CC12` (stereo not drawn), for which the max response is 7.17% (inactive).
With `Cc1cc(OCc2nnc(SC3CCCC3)n2-c2cccnc2)ccc1-c1ccc(S(C)(=O)=O)cc1`, the Potency was 1.46 µM (active).
Take `CC(/C=C/C1=CC2=CC(=O)C(C)(O)C(O)C2=CO1)=C\C(C)CCO` (stereo not drawn): the max response is 4.06% (inactive).
Still for that read-out and setting: next, `C[C@]1(CO)CCC[C@]2(C)C3=C(CCC12)COC3` (stereo partly drawn): 5.06% (inactive).
With `C=C(C(=O)O)C1CC2=C(C)CCCC2(C)C[C@@H]1O` (stereo partly drawn), the result was inactive.
Take `CCn1c(=O)c(-c2ccn[nH]2)cc2c(C)nc(N)nc21`: the Potency is 7.31 µM (active).
In the case of `C=C[C@H]1C(O[C@@H]2O[C@H](CO)[C@@H](O)[C@H](O)[C@H]2O)OC=C2C(=O)N3CCc4c([nH]c5ccccc45)[C@H]3C[C@H]21` (stereo partly drawn), the max response is 3.99% (inactive).
Regarding `C[C@@H]1C[C@@H]([C@@H](O)C(C)(C)O)O[C@H]2C[C@@]3(C)C(=C12)C[C@H](O)[C@H]1[C@@]2(C)CCC(=O)C(C)(C)C2CC[C@@]13C` (stereo partly drawn), the max response was 5.24% (inactive).
Same read-out and setting: next, `C[C@@H]1O[C@@H](O[C@@H]2[C@@H](O[C@@H]3O[C@@H](C)[C@H](O[C@@H]4OC[C@H](O)[C@H](O[C@@H]5OC[C@@H](O)[C@H](O)[C@H]5O)[C@H]4O)[C@@H](O[C@@H]4OC[C@](O)(CO)[C@H]4O)[C@H]3O)[C@H](OC(=O)[C@]34CCC(C)(C)C[C@H]3C3=CCC5[C@@]6(C)C[C@H](O)[C@H](O[C@@H]7O[C@H](CO[C@@H]8OC[C@H](O)[C@H](O)[C@H]8O)[C@@H](O)[C@H](O)[C@H]7O)C(C)(C)C6CC[C@@]5(C)[C@]3(C)C[C@H]4O)OC[C@H]2O)[C@H](O)[C@H](O)[C@H]1O` (stereo partly drawn): 9.59% (inactive).
For `CC1(C)CCCC2(C)C1C(O)C=C(CO)C2(O)CO` (stereo not drawn), the call was inactive.
As to `CCOc1ccc(S(=O)(=O)n2c(C)nc3ccccc32)cc1`, the max response was -3.74% (inactive).
Turning to `CC1(C)CC[C@@]2(C(=O)O[C@@H]3O[C@H](CO)[C@@H](O)[C@H](O)[C@H]3O)C(C1)C1=CCC3[C@@]4(C)CC[C@@H](O[C@@H]5O[C@H](C(=O)O)[C@@H](O[C@@H]6OC[C@@H](O)[C@H](O)[C@H]6O)[C@H](O[C@@H]6OC[C@](O)(CO)[C@H]6O)[C@H]5O)C(C)(C)C4CC[C@@]3(C)[C@]1(C)C[C@H]2O` (stereo partly drawn), the call was inactive.
As for `CC/C=C\CC1C(=O)C=CC1(CCCCCCCC(=O)O)OC(C)=O` (stereo not drawn), the call was inactive.
As to `COc1cc(/C=C/C(=O)O[C@H]2[C@H](O)[C@@H](CO)O[C@@]2(CO)O[C@H]2O[C@H](CO)[C@@H](O)[C@H](O)[C@H]2O)ccc1O`, the max response was 1.78% (inactive).
Turning to `CC(C)(O[C@@H]1O[C@H](CO)[C@@H](O)[C@H](O)[C@H]1O)C(OC(=O)/C=C\c1ccc(O)cc1)C(=O)OCc1ccc(O[C@@H]2O[C@H](CO)[C@@H](O)[C@H](O)[C@H]2O)cc1` (stereo partly drawn), the compound was classed as inactive.
Same read-out and setting: next, `CC1CCC2C(C)(C)[C@@H](O)CC[C@]2(C)C12Cc1c(O)cc3c(c1O2)CN(C(CCC(=O)O)C(=O)O)C3=O` (stereo partly drawn): “inactive”.
As to `C/C=C/C=C/C(=O)N1CC[C@]23c4ccccc4N[C@H]4N(C)c5cccc6c5[C@@]42CCN([C@H]6C2OC2(C)C)[C@H]13` (stereo partly drawn), the max response was 9.01% (inactive).
The same measure, in the same setting: next, `C/C=C/C=C/[C@@H]1O[C@](O)([C@H](CC)C(=O)NC/C=C/C=C(\C)[C@@H](OC)[C@@H](C)C2OC(/C=C/C=C/C=C(\C)C(=O)c3c(O)cc[nH]c3=O)[C@H](O)[C@@H]2O)[C@H](O)[C@H](O)C1(C)C` (stereo partly drawn): 2.01% (inactive); `CCC(C)C(=O)OC1CC(C)C=C2C=CC(C)C(CCC(O)CC(O)CC(=O)O)C21` (stereo not drawn): 5.43% (inactive).
In the case of `O=C(O)c1cc(-c2c(-c3ccccc3)nn3ccccc23)n[nH]c1=O`, the outcome was inactive.
On the same count and under the same terms, next, `O=C(CN1C(=O)C2(CCCC2)NCC1c1cc(F)cc(F)c1)Nc1ccc2c(c1)CC1(C2)C(=O)Nc2ncccc21` (stereo not drawn): “inactive”.
Take `Cc1cc(C)nc(NS(=O)(=O)c2ccc(NC(=S)NC(=O)COc3ccc(Br)cc3Cl)cc2)n1`: the max response was 8.68% (inactive).
Take `C=C(C(=O)O)C1CCC2(C)CCC(O)C(C)(O)C2C1` (stereo not drawn): the max response is 1.37% (inactive).
As for `CC1(C)CC[C@]2(C(=O)O[C@@H]3O[C@H](CO)[C@@H](O)[C@H](O)[C@H]3O)CC[C@]3(C)C(=CCC4[C@@]5(C)C[C@@H](O)[C@H](O)C(C)(C)C5CC[C@]43C)C2[C@@H]1O` (stereo partly drawn), the compound was classed as inactive.
With `CCOC(=O)Nc1cc(-c2ccc(C)c(NS(C)(=O)=O)c2)nn2c(C)nnc12`, the Potency was 10.3 µM (active).
For `O=C(c1ccc2nccnc2c1)N1CCCCC1`, the compound was called inactive.
For `COc1cc(C(=O)NC2CCN(C)CC2)ccc1Nc1ncc2c(n1)N(C1CCCC1)CC(F)(F)C(=O)N2C`, the Potency is 0.0058 µM (active).
`C/C(=C\C=C\C(C)C1CCC2(C)C3CCC4C(C)(C)C(=O)CCC45CC35CCC12C)C(=O)O` (stereo not drawn): the max response is -3.21% (inactive).
With `Cc1cc(OCc2nc(-c3ccccc3Cl)cs2)ccc1OCC(=O)O`, the call was inactive.
Take `CCc1cnn2c(NCc3ccc[n+]([O-])c3)cc(N3CCCCC3CCO)nc12` (stereo not drawn): the Potency was 0.0092 µM (active).
On to `OC[C@H]1O[C@@H](OCCc2ccccc2)[C@H](O[C@@H]2OC[C@](O)(CO)[C@H]2O)[C@@H](O)[C@@H]1O`, for which the compound was called inactive.
For `CCOCc1nc2c(N)nc3ccccc3c2n1CC(C)(C)O`, the max response is -7.57% (inactive).
Take `CC(=O)OC1C(O)C2C(C)C3=CC(=O)OC3(O)CC2C2(C)CCCC(C)(CO)C12` (stereo not drawn): the compound was called inactive.
Still for that read-out and setting: next, `C=C(C(=O)O)C1CCC2(C)CCC(O)C(=C)C2C1` (stereo not drawn): “inactive”; `CC(=O)C1=CCC2C3CCC4CC(O[C@@H]5O[C@H](CO)[C@@H](O[C@@H]6O[C@@H](C)[C@H](O)[C@@H](O)[C@H]6O)[C@H](O)[C@H]5O[C@@H]5O[C@H](CO)[C@@H](O)[C@H](O)[C@H]5O)CCC4(C)C3CCC12C` (stereo partly drawn): “inactive”.

The record behind these values is PubChem BioAssay (NCATS).
